Experimental findings from PubChem BioAssay AID2284197 (EPA ToxCast) are described below.

Active and inactive are the calls of the source. How the source made its calls: active means hit-call score of the fitted dose curve at least 0.9, where 1 is the maximum; inactive means score below 0.9.

human Thyroid Hormone Receptor Alpha (TRa) Agonism, THRA (gene 7067), sequence (P10827 whole entry, looked up): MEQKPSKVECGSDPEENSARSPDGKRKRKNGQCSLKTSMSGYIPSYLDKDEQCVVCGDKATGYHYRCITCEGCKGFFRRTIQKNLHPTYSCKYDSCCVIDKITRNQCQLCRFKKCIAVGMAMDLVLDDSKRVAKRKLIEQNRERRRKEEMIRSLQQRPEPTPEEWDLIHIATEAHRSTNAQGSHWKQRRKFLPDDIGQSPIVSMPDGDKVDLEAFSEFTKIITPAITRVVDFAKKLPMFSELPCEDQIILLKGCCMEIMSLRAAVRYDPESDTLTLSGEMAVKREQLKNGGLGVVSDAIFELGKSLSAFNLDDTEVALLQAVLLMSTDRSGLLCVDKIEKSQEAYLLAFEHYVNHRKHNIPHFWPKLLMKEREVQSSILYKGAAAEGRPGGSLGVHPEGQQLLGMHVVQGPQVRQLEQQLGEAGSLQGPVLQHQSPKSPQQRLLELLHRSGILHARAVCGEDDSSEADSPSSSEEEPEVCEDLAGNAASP

For the assay, the target named is human Thyroid Hormone Receptor Alpha (TRa) Agonism, THRA (gene 7067) (UniProt P10827). The assay is described as follows: ERF_TW_NR_COA_hTHRA: Eurofins (ERF) Nuclear Receptor (NR) Functional Coactivator Assay for human Thyroid Hormone Receptor Alpha (TRa) Agonism. The protocol:
ERF_TW_NR_COA_hTHRA is a biochemical, single-readout assay that uses extracted gene-proteins in a cell-free assay. Measurements were taken 0.5 hour after chemical dosing in a 96-well plate. See TRalpha Human Thyroid Hormone NHR Functional Agonist Coactivator Assay, Panlabs.ERF_TW_NR_COA_hTHRA is an assay component calculated from the ERF_TW_NR_COA_hTHRA assay. It is designed to measure TR-FRET using a type of inducible reporter as detected by fluorescence intensity of 7-hydroxy-coumarin with FRET: TR-FRET technology.Data from the assay component ERF_TW_NR_COA_hTHRA_Agonist was analyzed at the assay endpoint, ERF_TW_NR_COA_hTHRA_Agonist, in the positive analysis fitting direction relative to DMSO as the negative control and baseline of activity. Using a type of agonist, gain-of-signal activity can be used to understand changes in protein-protein interaction as they relate to gene THRA. […]
Test compound and/or vehicle is incubated with the 0.25 nM TR alpha LBD-GST and coactivator peptide for 30 minutes at RT. Determination of the amount of complex formed is read spectrofluorimetrically (excitation: 337 nm, emission: 520/490 nm). Test compound-induced increase of fluorescence by 50 percent or more relative to the 0.1 uM T3 response indicates possible TR alpha receptor agonist activity.
Turning to `O=C(/C=C/c1ccc(O)cc1)CC(=O)/C=C/c1ccc(O)cc1`, the compound was classed as inactive. The value for `COc1cc(CCC(=O)CC(=O)CCc2ccc(O)c(OC)c2)ccc1O` was “inactive”.
